Compound activity (PubChem)
proKLK7 act – activators of human kallikrein-7 zymogen. activation, % at 7 µM. actives 0.9% (n = 370,000). purified proKLK7, EDANS-DABCYL substrate fluorescence; 100% is mature enzyme control, 0% vehicle. P49862;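 active means activation above the mean of all tested compounds plus 3 SD, computed per campaign excluding outliers beyond control limits, cut at about 13% in these data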
Target sequence (P49862 whole entry, looked up): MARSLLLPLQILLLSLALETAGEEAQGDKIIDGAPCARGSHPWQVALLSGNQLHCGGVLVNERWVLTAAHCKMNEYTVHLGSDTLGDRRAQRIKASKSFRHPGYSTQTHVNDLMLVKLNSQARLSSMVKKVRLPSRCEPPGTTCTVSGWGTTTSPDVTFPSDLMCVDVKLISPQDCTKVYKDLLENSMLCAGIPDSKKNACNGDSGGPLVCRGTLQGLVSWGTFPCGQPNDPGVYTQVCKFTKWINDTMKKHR
MsrA inh – inhibitors of bovine MsrA; actives 0.75% (n = 360,000); purified bovine MsrA, absorbance read-out; inhibition, % at 15.5 µM; in the data active means inhibition above about 4.5%;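 further: 0% = vehicle wells with enzyme and 100% = reference inhibitor wells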
SMARCA2 activ – increases SMARCA2 function in MMTV reporter cells. MG213 cells, MMTV-luciferase reporter, dexamethasone, overnight. actives 1% (n = 370,000). activation, % at 9.1 µM. AID 652017; in the data active means activation above about 7.8%;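 further: 0% = vehicle wells and 100% = reference activator wells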
bovine MsrA act – activators of bovine methionine sulfoxide reductase A | actives 0.3% (n = 360,000) | purified bovine MsrA, absorbance read-out | activation, % at 10.6 µM; in the data active means activation above about 7.5%;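 further: 0% = vehicle and 100% = reference activator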
SMARCA2 conf – SMARCA2 activation, confirmation screen | actives 30% (n = 3,500) | activation, % at 9.1 µM | shares compounds with SMARCA2 activ | MG213 cells, MMTV-luciferase with dexamethasone, luminescence, overnight; MG213 cells expressing E1A, Rb sequestered; DMSO wells 0%, reference activator 100%;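 active means activation above its plate's cutoff, the mean activation of tested wells plus 3 SD, cut at about 7.9% in these data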
VP16 Luc act – counter-screen for SMARCA2 activators: GAL4-VP16 luciferase reporter activation. shares compounds with SMARCA2 activ. HEK293 GAL4-VP16 pG5luc reporter, luciferase luminescence; scaled: DMSO wells 0%, SAHA wells 100%. activation, % at 9.1 µM. actives 41% (n = 3,500);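 active means activation above the solvent-only control well mean plus 3 SD, averaged across control plates, cut at about 5.2% in these data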
KLK7 act conf – proKLK7 activation, confirmation; shares compounds with proKLK7 act; purified proKLK7, EDANS-DABCYL substrate fluorescence; scaled: vehicle 0, mature enzyme 100; activation, % at 7 µM; actives 68% (n = 3,200);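 active means activation, as change over the incubation, above the mean of all tested compounds plus 3 SD, cut at about 13% in these data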
EDANS-DABCYL int – optically interferes with EDANS-DABCYL signal, flagging KLK7 hits; AID 686952; activation, % at 7 µM; actives 80% (n = 3,200); EDANS-DABCYL substrate fluorescence interference, no enzyme, 4 h; solvent 0%, active enzyme control 100%; shares compounds with proKLK7 act;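 active means activation above the all-compound mean plus 3 SD, ignoring values outside control-based bounds, cut at about 4.8% in these data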;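 further: value is the 4 h activation minus the activation read at time zero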
Starred values were filed as active, the others as inactive. Hits are enriched below; roughly 2.8% of the tested compounds scored in any of these assays.

For Cc1ccccc1CS(=O)(=O)Cc1ccc(C(=O)Nc2cccc(C)c2C)o1 the results were proKLK7 act 0 and SMARCA2 activ -4.
`Cc1cc(-c2ccc(Br)s2)nc(-n2cccc2)n1` gave proKLK7 act -13, MsrA inh 1, SMARCA2 activ 12*, bovine MsrA act -2, SMARCA2 conf -5 and VP16 Luc act 4.
`COc1cccc(NC(=O)NCCC2=CCCCC2)c1` gave proKLK7 act 0, MsrA inh 0, SMARCA2 activ 16*, bovine MsrA act -4, SMARCA2 conf 5 and VP16 Luc act 11*.
Screening Cc1cccc(C)c1NC(=O)C1CCN(c2ncccn2)CC1 returned proKLK7 act 1 and SMARCA2 activ -3.
`Cc1ccc2cc3cc(C(=O)N4CC(C)CC(C)C4)oc3nc2c1` (stereo not given) gave proKLK7 act 1, MsrA inh 2, SMARCA2 activ 4 and bovine MsrA act -1.
For CN(Cc1ccc(Cl)c(Cl)c1)C(C(=O)NCc1ccccc1)c1ccc(C(F)(F)F)cc1 (stereo not given) the results were proKLK7 act 0, MsrA inh 0 and SMARCA2 activ 6.
For CC(=O)Nc1ccc(S(=O)(=O)NC(CSc2ccc(C(=O)O)cc2[N+](=O)[O-])C(=O)O)cc1 (stereo not given) the results were proKLK7 act -1, MsrA inh 2, SMARCA2 activ -3 and bovine MsrA act 3.
CCCCc1c(-c2ccccc2OC)ncn1Cc1cc(F)cc(F)c1 was read as proKLK7 act 1, MsrA inh 1 and SMARCA2 activ -8.
Screening CCCCN1C(=O)C(CC(=O)NC2CCCCC2)CC(C(=O)N2CCCCCC2)=C1C (stereo not given) returned proKLK7 act 0, MsrA inh 1, SMARCA2 activ -4 and bovine MsrA act -14.
Screening O=C1Nc2ccc(S(=O)(=O)N3CCCCCC3)c3cccc1c23 returned proKLK7 act 2, MsrA inh 1, SMARCA2 activ -2 and bovine MsrA act -10.
For COc1ccc(-c2csc3ncn(-c4cccc(C)c4)c(=O)c23)cc1OC the results were proKLK7 act 0, MsrA inh -1, SMARCA2 activ -1 and bovine MsrA act -3.
Screening CCOC(=O)c1[nH]c2cc(OC)c(OC)cc2c1NC(=O)c1ccc2c(c1)OCO2 returned proKLK7 act 0, MsrA inh 3, SMARCA2 activ -2 and bovine MsrA act -18.
Screening CC(=O)c1cccc(NC(=O)c2cc(-c3ccco3)nc3ccccc23)c1 returned proKLK7 act -5, MsrA inh 0, SMARCA2 activ -3 and bovine MsrA act 3.
`Cc1ccc2nc(-c3ccc(F)cc3)c(Cc3cccc(F)c3)n2c1` gave proKLK7 act 0, MsrA inh 1, SMARCA2 activ 8.6*, SMARCA2 conf 3 and VP16 Luc act 1.
Screening Clc1cccc(-c2nc3ccc(Cl)cn3c2Cc2ccccc2)c1 returned proKLK7 act -1, MsrA inh 1, SMARCA2 activ 8.2*, bovine MsrA act -5, SMARCA2 conf 1 and VP16 Luc act 4.
For N#C/C(=C(/O)c1ccc(F)cc1)c1nc2ccccc2s1 the results were proKLK7 act 0, MsrA inh 2, SMARCA2 activ 8.8*, bovine MsrA act 0, SMARCA2 conf -3 and VP16 Luc act 8.9*.
`Nc1nc(Sc2ccc([N+](=O)[O-])c3nonc23)c2[nH]cnc2n1` gave proKLK7 act 0, MsrA inh 3, SMARCA2 activ 26*, bovine MsrA act -6, SMARCA2 conf -15 and VP16 Luc act 1.
